The test concerns the target Genome polyprotein (Dengue virus type 2 (strain 16681-PDK53)) (UniProt P29991). Briefly: Dengue-2 NS5 methyltransferase inhibitors, primary screen, biochemical, confirmation dose response (AID 588689). As to conditions: Dengue-2 NS5 methyltransferase capping enzyme assay, at 25 µM, stronger effect = higher value.
Where [1] appears, read: measured here: pilot screen replicate inhibition.

In all, about 340,000 compounds went through this assay and about 1,000 (0.29%) were called active. Cut-off read from the data, not from the text of the source: inconclusive = inhibition above about 29% without an active follow-up result; inactive = below that. Not all results are given here. Entries with a potency or affinity are not part of this list.

Usually inhibition stands for the change of the read-out against control, counted positive when it falls.

As to `Cc1ncc(C(O)c2ccc(N(C)C)cc2)n1Cc1ccccc1` (centres undefined), the inhibition was 0% (inactive).
With `CC(C)C(C(=O)NC1CCCC1)N(Cc1ccco1)C(=O)CNS(=O)(=O)c1ccccc1` (centres undefined), the inhibition was -8.96% (inactive).
Still for that read-out and setting: the figure for `CCn1c(=O)n(CC)c2cc(N3CCCC3)c(NC(=O)c3ccc(OC)c(Br)c3)cc21` is -2.72% (inactive).
The same measure, in the same setting: the figure for `O=c1ccc(-c2ccc(S(=O)(=O)NCc3cccc(Br)c3)s2)n[nH]1` is -1.36% (inactive); for `CCCCNC(=O)CN(Cc1ccco1)S(=O)(=O)c1ccc(C(C)=O)cc1` it is -2.95% (inactive).
Same read-out and setting: with `O=C(O)CC1CCC(=C(Cl)Cl)C1` (centres undefined) the figure was 4.83% (inactive); with `Cc1ccc(S(=O)(=O)N(CC(=O)Nc2cccc(C(F)(F)F)c2)C(=O)N2CCN(C)CC2)cc1`, -4.32% (inactive); with `CCn1c(SCC(=O)NC)nnc1C(C)C`, 4.79% (inactive).
Consider `Cc1ccccc1-c1c(C)oc2cc(O)ccc2c1=O`, for which the inhibition is 1.35% (inactive).
Turning to `COCCN(C(=O)COC(=O)CCc1ccccc1)c1c(N)n(Cc2ccccc2)c(=O)[nH]c1=O`, the inhibition is 0% (inactive).
Still for that read-out and setting: with `O=C(O)CCn1cc(/C=C/C(=O)c2ccc(Cl)cc2)c(-c2ccc(Br)cc2)n1` the figure was 12.8% (inactive); with `O=C(O)CCn1cc(/C=C\C(=O)c2ccc(Cl)cc2)c(-c2cccc(Br)c2)n1`, 26% (inactive).
Take `CCOc1ccc(NC(=O)CSc2nc(C3CC3)nc3ccccc23)cc1`: the inhibition was 15.3% (inactive).
As to `CCOC(=O)c1c(NC(=O)C(Sc2ccccc2)c2ccccc2)sc(C(N)=O)c1C` (centres undefined), the inhibition was 2.74% (inactive). For the same molecule, the inhibition under setting [1] came to 3.33%.
With `O=c1c2ccccc2[nH]c(=S)n1-c1cccc(S(=O)(=O)N2CCCC2)c1`, the inhibition was -8.01% (inactive).
For `CCC(C)/C=C/C1=CC2=C(Cl)C(=O)C3(C)OC(=O)C(C(=O)C(C)C(C)O)C3C2=CO1` (centres undefined), the inhibition is 4.35% (inactive).
Same read-out and setting: the figure for `CC[C@H](C)/C=C(C)/C=C/C1=CC2=CC(=O)[C@]3(C)OC(=O)[C@@H](C(C)=O)[C@@H]3C2=CO1` is 7.68% (inactive); for `O=C(Cn1ncc2c([nH]c3ccccc32)c1=O)NCCCN1CCN(c2ccccc2)CC1` it is 0% (inactive).
With `C=CCn1cc(C(=O)NCC2CCCO2)c(=O)c2cc(S(=O)(=O)N3CCCCCC3)ccc21` (centres undefined), the inhibition is -3.55% (inactive).
On to `S=c1[nH]nc(Cc2cccs2)n1-c1ccccc1`, for which the inhibition was -2.82% (inactive).
For `CC(C)(C)c1nnc(NC(=O)C2CCN(c3ncccn3)CC2)s1`, the inhibition was -2.45% (inactive).
Same read-out and setting: with `O=C(c1ccccc1)c1ccc(Oc2ccc([N+](=O)[O-])cc2[N+](=O)[O-])cc1` the figure was -2.33% (inactive); with `COc1cc(/C=C2/SC(=O)NC2=O)ccc1Oc1ccc([N+](=O)[O-])cc1[N+](=O)[O-]`, 23.6% (inactive); with `CC1=NN(c2ccc([N+](=O)[O-])cc2)C(=O)/C1=C\N(C)C`, -9.46% (inactive).
On to `COc1cc(/C=C2/C(=O)N(c3ccc(C)c(C)c3)N=C2C)cc([N+](=O)[O-])c1O`, for which the inhibition was 9.88% (inactive). Also, the inhibition under setting [1] is -3.04%.
With `O=C(c1ccc(Cl)s1)N1CCc2ccccc21`, the inhibition is -1.37% (inactive).
In the case of `O=C(CCN1CCCCC1=O)NC1CCCN(Cc2ccc(Cl)cc2)C1` (centres undefined), the inhibition was -5.2% (inactive).
Still for that read-out and setting: with `O=C1NC(=O)/C(=C/c2ccccc2Oc2ccc(Cl)cc2)S1` the figure was -4.16% (inactive).
Still for that read-out and setting: the figure for `CN1C(=O)/C(=C/c2ccccc2OCc2ccc(F)cc2)N(C)C1=S` is -7.89% (inactive).
As for `Cc1ccc(Oc2ccccc2/C=C2\SC(=O)N(C)C2=O)cc1`, the inhibition was 0% (inactive). For the same molecule, the inhibition under setting [1] was found to be 5.03%.
In the case of `O=C1NC(=O)/C(=C\c2ccccc2Oc2ccc(F)c(F)c2)S1`, the inhibition was 24.6% (inactive).
The same measure, in the same setting: the figure for `CCOC(=O)CN(C(=O)CNC(=O)c1ccco1)C(C(=O)NC1CCCC1)c1ccccc1OCC` (centres undefined) is -1.62% (inactive); for `NS(=O)(=O)c1ccc(CCNC(=O)CCNS(=O)(=O)c2ccccc2C(F)(F)F)cc1` it is 0% (inactive).
Regarding `C/C(=N\NS(=O)(=O)c1ccccc1)c1cccc(NC(=O)c2cccc(Cl)c2)c1`, the inhibition is -5.93% (inactive).
Same read-out and setting: the figure for `COc1cccc(NC(=O)CN(C)C(=O)CN2C(=O)c3ccc([N+](=O)[O-])cc3C2=O)c1` is -7.27% (inactive); for `CS(=O)(=O)c1ccc(C(=O)OCC(=O)c2ccc(Cl)s2)cc1` it is 4.34% (inactive).
Consider `CCCCCNC(=O)C1CCC(Cn2c(=S)[nH]c3ccccc3c2=O)CC1` (centres undefined), for which the inhibition was -0.74% (inactive).
For `O=C(O)c1ccccc1Nc1ccccc1C(=O)O`, the inhibition was 4.09% (inactive).
Still for that read-out and setting: with `COc1cccc(Nc2ccccc2C(=O)O)c1` the figure was -2.96% (inactive); with `COc1ccccc1/C(C)=N/NC(=O)c1nnn(-c2nonc2N)c1C(C)C`, -2.62% (inactive); with `CC(=O)N1CCc2c(sc(NC(=O)c3cccc(N4C(=O)CCC4=O)c3)c2C(N)=O)C1`, -10.4% (inactive).
With `O=Cc1ccc(C(=O)O)cc1`, the inhibition is -0.73% (inactive).
For `Cc1cccc(N2C(=O)/C(=C\c3ccc(C(=O)O)cc3)c3ccccc3C2=O)c1`, the inhibition is 25% (inactive).
Same read-out and setting: with `Cn1nc(-c2ccc(Cl)cc2)cc1NC(=O)Nc1ccccc1` the figure was -6.13% (inactive).
As to `COc1ccc(CN(C)C(=O)Cn2cnc3c(OCc4ccccc4)ncnc32)cc1OC`, the inhibition was 3.64% (inactive). The inhibition under setting [1] stood at 2.12%.
`O=C1c2cccc3cccc(c23)C(=O)N1CCN1CCN(CC(O)COc2ccccc2)CC1` (centres undefined): the inhibition is 1.28% (inactive).
The same measure, in the same setting: with `COc1ccc(C)cc1NC(=O)CN1CCN(c2ccccn2)CC1` the figure was -3.92% (inactive).
In the case of `Cn1c(=O)c2[nH]c(-c3ccccc3Cl)c(O)c2n(C)c1=O`, the inhibition was -9.85% (inactive).
As to `CC(=O)Nn1cc2c(c1-c1ccccc1)c(=O)n(C)c(=O)n2C`, the inhibition is -11.6% (inactive). Further, under setting [1], the inhibition is -4.71%.
`CSc1nc(C=Nc2ccccc2Cl)c(O)n1Cc1cccc(Cl)c1`: the inhibition is -15.4% (inactive).
On the same count and under the same terms, the figure for `CCc1nnc(SCC(=O)Nc2ccc3c(c2)OCO3)n1CC` is 2.59% (inactive); for `COc1cc(/C=C/c2ccc3cccc(O)c3n2)c(Br)cc1O` it is -37.2% (inactive).
Still for that read-out and setting: the figure for `COc1cc(C=C2C(=O)c3ccccc3C2=O)ccc1O` is 25.4% (inactive).
On the same count and under the same terms, the figure for `CCCCN1C(=O)NC(NS(=O)(=O)c2ccc(N)cc2)(C(F)(F)F)C1=O` (centres undefined) is 1.6% (inactive).
Take `CC#CCN1C=C(C(=O)OCC)C(C)N(Cc2ccc(Br)cc2)S1(=O)=O` (centres undefined): the inhibition was 3.64% (inactive). Also, the inhibition under setting [1] is -3.33%.
Take `COc1ccccc1N1C(=O)CC(N(O)c2ccccc2)C1=O` (centres undefined): the inhibition is -4.6% (inactive).
On to `CCN(CC)C1CC(=O)N(c2ccc(Br)cc2)C1=O` (centres undefined), for which the inhibition is -14.3% (inactive).
Same read-out and setting: the figure for `COc1ccccc1N1CCN(C2CC(=O)N(c3ccc(F)cc3)C2=O)CC1` (centres undefined) is 10.3% (inactive); for `CCCCOc1ccc(N2C(=O)CC(N(O)c3ccccc3)C2=O)cc1` (centres undefined) it is -3.24% (inactive).
The same measure, in the same setting: with `CC(=O)c1ccc(C(=O)N(C)C2CCCN(Cc3ccccc3F)C2)s1` (centres undefined) the figure was -12.1% (inactive).
For `Cc1ccc(S(=O)(=O)Nc2nc(-c3ccccc3)cs2)cc1`, the inhibition was 23% (inactive).
As for `Cc1ccc(S(=O)(=O)Nc2ccccc2C(=O)Nc2nc(-c3ccc(F)cc3)cs2)cc1`, the inhibition is 0.64% (inactive).
Turning to `COc1ccc(-c2csc(NS(=O)(=O)c3ccc([N+](=O)[O-])cc3)n2)cc1`, the inhibition was 19.5% (inactive).
Regarding `O=S(=O)(Nc1nc(-c2ccccc2)cs1)c1cccc(C(F)(F)F)c1`, the inhibition was 19.9% (inactive).
In the case of `COc1ccc(S(=O)(=O)N2CCCC2C(=O)NCc2cccs2)cc1` (centres undefined), the inhibition is -17.2% (inactive).
The same measure, in the same setting: the figure for `CCOc1ccc(S(=O)(=O)N2CCCCC2)c2ccccc12` is -5.6% (inactive); for `CCc1cccc(C)c1NC(=O)CSc1nc2ccccc2n1CC(=O)N(C)C` it is -2.07% (inactive).
Turning to `O=C(O)COc1ccccc1C=NNc1ccc([N+](=O)[O-])cc1S(=O)(=O)Nc1ccc(Cl)cc1`, the inhibition was 35% (inactive).
Still for that read-out and setting: the figure for `Cc1ccc(NS(=O)(=O)c2ccc(N/N=C/c3ccncc3)c([N+](=O)[O-])c2)c(C)c1` is 2.21% (inactive); for `O=C(O)COc1ccccc1/C=N/NC(=O)c1cc(-c2ccccc2)nc2ccccc12` it is 7.47% (inactive).
Same read-out and setting: the figure for `CCN(CC)S(=O)(=O)c1ccc(N/N=C/c2ccccc2OCC(=O)O)c([N+](=O)[O-])c1` is 13.7% (inactive); for `O=C(O)COc1ccccc1/C=N/Nc1ccc(S(=O)(=O)N2CCOCC2)cc1[N+](=O)[O-]` it is 6.86% (inactive); for `COc1ccc(NS(=O)(=O)c2cc([N+](=O)[O-])ccc2NN=Cc2ccccc2OCC(=O)O)cc1` it is -8.26% (inactive).
Still for that read-out and setting: with `COc1ccccc1NS(=O)(=O)c1cccc(C(=O)N/N=C/c2ccccc2OCC(=O)O)c1` the figure was -8.38% (inactive).
Regarding `O=C(O)COc1ccccc1/C=N/NC(=O)c1cc(-c2ccc(F)cc2)nc2ccccc12`, the inhibition was 1.48% (inactive).
On the same count and under the same terms, the figure for `CNC(=O)N(O)C1N(/N=C/c2ccc(C)cc2)C(=S)SC1(C)C` (centres undefined) is -3.93% (inactive); for `O=C(CCOc1ccccc1)NNC(=O)c1ccccc1` it is -4.63% (inactive).
Same read-out and setting: the figure for `Cc1ccc(C)c(C(=O)CCC(=O)Nc2cccnc2)c1` is -3.23% (inactive); for `CC1=C(C#N)C(=O)NC1(C)O` (centres undefined) it is 5.14% (inactive).
On the same count and under the same terms, with `COc1ccc(N(CC(=O)N2CCN(Cc3ccccc3)CC2)S(=O)(=O)c2ccccc2)cc1` the figure was -5.2% (inactive).
As to `O=C(c1cccs1)N(Cc1ccco1)C1CCS(=O)(=O)C1` (centres undefined), the inhibition was -4.01% (inactive).
For the molecule `O=C(Nc1ccccc1)c1ccccc1NC(=O)[C@H]1CCCC[C@H]1C(=O)O`, the inhibition was -3.92% (inactive). In addition, the inhibition under setting [1] was -1.53%.
For the molecule `CCC(C)Sc1cc(-c2nc3ccc(Cl)cn3c2NC2CCCCC2)ccc1OC` (centres undefined), the inhibition is -12.6% (inactive).
On the same count and under the same terms, with `Cc1cc(OC(C)C(=O)NC2CCN(Cc3ccccc3)CC2)c2c(C)cc(=O)oc2c1` (centres undefined) the figure was -2.72% (inactive).
With `CCCCOC(=O)C1=C(C)NC(=O)NC1c1ccc(OC)cc1` (centres undefined), the inhibition was -0.39% (inactive).
On to `Cn1cc(C(=O)Nc2ccc(F)c(F)c2)cn1`, for which the inhibition was 0% (inactive).
Still for that read-out and setting: the figure for `COCC(=O)Nc1ccc(N2CCCC2)c(S(=O)(=O)Nc2ccccc2OC)c1` is -9.92% (inactive).
